We go through 35 compounds from PubChem BioAssay (NCATS).

Results filed as inconclusive are left out. A call without a number means that no potency is given here. Activity calls are given as the source filed them. Calls follow the shape of the dose curve; as a rule, active = well fitted cell-killing curve with a large enough effect; inconclusive = small, poorly fitted or top-dose-only effect, or effect the other way; inactive = flat fitted curve, though single readings scatter.
Potency is read from the fitted curve at half-maximal effect.

In the first test the test system is OV90. The test can be described thus: Primary qHTS to identify gynecologic anti-cancer compounds using libraries of approved drugs and bioactive compounds (AID 1345084). Also: nearly all actives have a fitted effect of over 55% in size. The note with it: Gynecologic cancer cell panel viability, ATPlite luminescence, 48 h; series mostly up to 57.5 µM. In short, it runs like this:
(§1)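 Cell viability after 48 h drug treatment, ATPlite luminescence readout; five doses.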
As to `CN(C)[C@@H]1C(=O)C(C(N)=O)=C(O)[C@@]2(O)C(=O)C3=C(O)c4c(O)ccc(Cl)c4[C@@](C)(O)C3C[C@@H]12` (stereo not given in full), the Potency entry is “inactive”.

As for `CC(C)[C@H](NC(=O)c1nn(Cc2ccc(F)cc2)c2ccccc12)C(N)=O`, the Potency entry is “inactive”.

As for `COC1CCCC(C)OC(=O)Cc2cc(O)cc(O)c2C(=O)C1` (stereo not given), the Potency entry was “inactive”.

On to `CN1CCCCC1Cn1cc(C(=O)c2cc([N+](=O)[O-])ccc2I)c2ccccc21` (stereo not given), for which the Potency result is “inactive”.

As to `C=C1C(=O)CC2OC2(C)CC2OC(=O)C(=C)C2C(O)C1OC(=O)/C(C)=C\C` (stereo not given), the Potency result was “inactive”.

On to `CC12CCC3C(C1)c1c(cc(O)c(C(=O)c4ccccc4)c1OC3(C)C)O2` (stereo not given), for which the Potency entry was “inactive”.

With `CN1C(=O)[C@@H](Cc2c[nH]c3ccccc23)N=C(c2ccccc2F)c2ccccc21`, the Potency result was “inactive”.

Take `C#C[C@]1(O)CC[C@H]2[C@@H]3CC[C@H]4Cc5nc6nc7ccccc7n6cc5C[C@]4(C)[C@H]3CC[C@@]21C`: the Potency entry is “inactive”.

Take `CC(C)[C@H]1OC(=O)[C@H](Cc2ccccc2)N(C)C(=O)[C@@H](C(C)C)OC(=O)[C@H](Cc2ccccc2)N(C)C(=O)[C@@H](C(C)C)OC(=O)[C@H](Cc2ccccc2)N(C)C1=O`: the Potency entry was “inactive”.

`CCC1C2CC3C4N(C)c5ccccc5C45CC(C2C5O)N3C1O` (stereo not given): the Potency result was “inactive”.

Regarding `CCCCCCC1C(=O)O[C@H](C)[C@H](NC(=O)c2cccc(NC=O)c2O)C(=O)O[C@@H](C)[C@@H]1OC(=O)CC(C)C` (stereo not given in full), the Potency is 0.355 µM (active).

With `C=C(C)C(=O)O[C@H]1[C@@H]2[C@H](C)C(=O)O[C@@H]2C[C@@H](C)[C@@H]2C=CC(=O)[C@]21C`, the Potency was 3.55 µM (active).

Consider `CCN1C[C@]2(COC)CC[C@H](O)[C@@]34C5C[C@@H]6[C@@H](OC)C[C@@](OC(C)=O)(C5[C@@H]6OC(C)=O)[C@H]([C@H](OC)C23)[C@@H]14` (stereo not given in full), for which the Potency entry is “inactive”.

`C[C@]12CC[C@H](O)C[C@@]1(O)CC[C@@H]1[C@@H]2CC[C@]2(C)[C@@H](c3ccc(=O)oc3)CC[C@]12O`: the Potency entry was “inactive”.

As for `CN1C(=O)N(c2ccc(C#N)c(C(F)(F)F)c2)C(=O)[C@@]1(CO)c1ccccc1`, the Potency result is “inactive”.

Turning to `CCCCCn1cc(C(=O)Oc2cccc3cccnc23)c2ccccc21`, the Potency result was “inactive”.

Take `CN=C(NS(=O)(=O)c1ccc(Cl)cc1)N1C[C@H](c2ccccc2)C(c2ccc(Cl)cc2)=N1`: the Potency result is “inactive”.

With `CN(Cc1cccc(-c2ccncc2)c1)C(=O)Oc1ccc(-c2ccc(C(N)=O)cc2)cc1`, the Potency entry is “inactive”.

Regarding `CN(C(=O)C(c1ccccc1)c1ccccc1)[C@H](CN1CC[C@H](O)C1)c1ccccc1`, the Potency entry was “inactive”.

For the compound `COC(=O)C12C(=O)C(C)(O)C(=O)C1(C)C(C)=CC1C34CCC(OC3=O)C(C)(C)C4CCC12C` (stereo not given), the Potency result was “inactive”.

`CCOc1ccc(Oc2ccc(OCc3cc(F)ccc3F)cc2)c(N)c1`: the Potency result is “inactive”.

Turning to `Cc1ccc2c(c1)[C@H]1CN(C)CC[C@H]1N2C(=O)CSc1nnnn1-c1ccc(Cl)cc1`, the Potency result was “inactive”.

In the case of `C=C1C2(C)CC3C(C)(O)C4=CC(=O)OC(C)(C)C4=CCC3(C)C13C(=O)OC(C)C3(O)C2=O` (stereo not given), the Potency entry is “inactive”.

For the compound `CCCN(CCC)[C@@H]1CCc2ccc3[nH]c(C#N)cc3c2C1`, the Potency entry is “inactive”.

On to `C[C@]12CC[C@H](O)C[C@@H]1CC[C@@H]1[C@@H]2CC[C@]2(C)[C@@H](C3=CC(=O)OC3)CC[C@]12O`, for which the Potency result was “inactive”.

For `c1ccc([C@@H]2C[C@H]2NC2CCNCC2)cc1`, the Potency entry is “inactive”.

With `CC(=O)OC[C@]12[C@H](OC(C)=O)C(=O)[C@@H]3[C@@H](O)[C@@]14O[C@@]3(C)COC(=O)c1cccnc1[C@@H](C)[C@H](C)C(=O)O[C@@H]([C@H](OC(C)=O)[C@@H]2OC(C)=O)[C@]4(C)O`, the Potency result was “inactive”.

Turning to `Cc1c(N[C@@H](c2nnc(-c3ccc(C#N)cc3)o2)[C@H](C)O)ccc(C#N)c1Cl`, the Potency entry is “inactive”.

In the case of `COc1ccc2c(c1)c(CCN(C)C)cn2S(=O)(=O)c1ccccc1`, the Potency entry is “inactive”.

In the next test the test system is PA-1. The description is as above. The note with it: Gynecologic cancer cell panel viability, ATPlite luminescence, 48 h; series mostly up to 57.5 µM. Summed up:
as §1
On to `CN(C)[C@@H]1C(=O)C(C(N)=O)=C(O)[C@@]2(O)C(=O)C3=C(O)c4c(O)ccc(Cl)c4[C@@](C)(O)C3C[C@@H]12` (stereo not given in full), for which the Potency result is “inactive”.

`CC(C)[C@H](NC(=O)c1nn(Cc2ccc(F)cc2)c2ccccc12)C(N)=O`: the Potency result is “inactive”.

Turning to `COC1CCCC(C)OC(=O)Cc2cc(O)cc(O)c2C(=O)C1` (stereo not given), the Potency is 11.2 µM (active).

Regarding `CN1CCCCC1Cn1cc(C(=O)c2cc([N+](=O)[O-])ccc2I)c2ccccc21` (stereo not given), the Potency entry was “inactive”.

As to `CC12CCC3C(C1)c1c(cc(O)c(C(=O)c4ccccc4)c1OC3(C)C)O2` (stereo not given), the Potency entry was “inactive”.

As for `CN1C(=O)[C@@H](Cc2c[nH]c3ccccc23)N=C(c2ccccc2F)c2ccccc21`, the Potency entry is “inactive”.

In the case of `C#C[C@]1(O)CC[C@H]2[C@@H]3CC[C@H]4Cc5nc6nc7ccccc7n6cc5C[C@]4(C)[C@H]3CC[C@@]21C`, the Potency result was “inactive”.

Regarding `CC(C)[C@H]1OC(=O)[C@H](Cc2ccccc2)N(C)C(=O)[C@@H](C(C)C)OC(=O)[C@H](Cc2ccccc2)N(C)C(=O)[C@@H](C(C)C)OC(=O)[C@H](Cc2ccccc2)N(C)C1=O`, the Potency was 7.94 µM (active).

Turning to `CCC1C2CC3C4N(C)c5ccccc5C45CC(C2C5O)N3C1O` (stereo not given), the Potency entry is “inactive”.

Consider `COc1cc(O)c2c(c1)CCC[C@@H](O)[C@H](O)C(=O)/C=C\C[C@H](C)OC2=O`, for which the Potency entry is “inactive”.

In the case of `C=C(C)C(=O)O[C@H]1[C@@H]2[C@H](C)C(=O)O[C@@H]2C[C@@H](C)[C@@H]2C=CC(=O)[C@]21C`, the Potency is 3.16 µM (active).

For the compound `CCN1C[C@]2(COC)CC[C@H](O)[C@@]34C5C[C@@H]6[C@@H](OC)C[C@@](OC(C)=O)(C5[C@@H]6OC(C)=O)[C@H]([C@H](OC)C23)[C@@H]14` (stereo not given in full), the Potency result is “inactive”.

Turning to `C[C@]12CC[C@H](O)C[C@@]1(O)CC[C@@H]1[C@@H]2CC[C@]2(C)[C@@H](c3ccc(=O)oc3)CC[C@]12O`, the Potency entry is “inactive”.

Take `CN1C(=O)N(c2ccc(C#N)c(C(F)(F)F)c2)C(=O)[C@@]1(CO)c1ccccc1`: the Potency result was “inactive”.

Take `CC(=O)O[C@H]1C[C@]2(O)[C@@H]3CC[C@@H]4C[C@@H](O)CC[C@]4(C)[C@H]3CC[C@]2(C)[C@H]1c1ccc(=O)oc1`: the Potency is 0.1 µM (active).

Take `CCCCCn1cc(C(=O)Oc2cccc3cccnc23)c2ccccc21`: the Potency result is “inactive”.

As for `CN=C(NS(=O)(=O)c1ccc(Cl)cc1)N1C[C@H](c2ccccc2)C(c2ccc(Cl)cc2)=N1`, the Potency result is “inactive”.

As to `COC1CC(O[C@H]2CC[C@@]3(C)C(CCC4C3CC[C@]3(C)C(C5=CC(=O)OC5)CCC43O)C2)OC(C)C1OC1OC(COC2OC(CO)C(O)C(O)C2O)C(O)C(O)C1O` (stereo not given in full), the Potency is 2.24 µM (active).

Regarding `CN1Cc2c(ccc3c2OCO3)[C@@H]2[C@H]1c1cc3c(cc1C[C@@H]2O)OCO3`, the Potency was 4.47 µM (active).

With `CN(Cc1cccc(-c2ccncc2)c1)C(=O)Oc1ccc(-c2ccc(C(N)=O)cc2)cc1`, the Potency result is “inactive”.

For the compound `CC1=CC2OC3CC(O)[C@](C)([C@@]2(C)C(O)C1=O)[C@]31CO1` (stereo not given in full), the Potency is 3.16 µM (active).

Regarding `CN(C(=O)C(c1ccccc1)c1ccccc1)[C@H](CN1CC[C@H](O)C1)c1ccccc1`, the Potency result is “inactive”.

`COC(=O)C12C(=O)C(C)(O)C(=O)C1(C)C(C)=CC1C34CCC(OC3=O)C(C)(C)C4CCC12C` (stereo not given): the Potency result was “inactive”.

Take `CCOc1ccc(Oc2ccc(OCc3cc(F)ccc3F)cc2)c(N)c1`: the Potency entry is “inactive”.

`Cc1ccc2c(c1)[C@H]1CN(C)CC[C@H]1N2C(=O)CSc1nnnn1-c1ccc(Cl)cc1`: the Potency result is “inactive”.

For `C=C1C2(C)CC3C(C)(O)C4=CC(=O)OC(C)(C)C4=CCC3(C)C13C(=O)OC(C)C3(O)C2=O` (stereo not given), the Potency entry is “inactive”.

`Fc1cc(F)c2c(c1)C1C=CCC1C(c1cccnc1)N2` (stereo not given): the Potency is 17.8 µM (active).

As to `CCCN(CCC)[C@@H]1CCc2ccc3[nH]c(C#N)cc3c2C1`, the Potency entry is “inactive”.

Regarding `c1ccc([C@@H]2C[C@H]2NC2CCNCC2)cc1`, the Potency result was “inactive”.

As for `Cc1c(N[C@@H](c2nnc(-c3ccc(C#N)cc3)o2)[C@H](C)O)ccc(C#N)c1Cl`, the Potency entry was “inactive”.

For `COc1ccc2c(c1)c(CCN(C)C)cn2S(=O)(=O)c1ccccc1`, the Potency entry is “inactive”.
